Screening data: PubChem BioAssay, National Center for Advancing Translational Sciences (NCATS)
ELG1 genotoxic = inducers of genotoxicity in HEK293T ELG1-luciferase cells; HEK293T ELG1-luciferase reporter, luminescence, 16 h; Potency, µM (doses to about 46 µM), for the others: at the highest dose activity change, positive = activation, usual class: activators; 330,000 compounds, 1.3% hits; also: % of control where 0% means no effect; nearly all actives have a fitted effect of over 60% in size
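After overnight (16 hr) compound treatment at 37 °C, ELG1-luciferase HEK293T cells were lysed with ONE-Glo; luminescence quantified 30 min later at room temperature.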
SMN2 splice up = enhancers of SMN2 splice variant expression | AID 1458 | HEK293 SMN2-luciferase splicing reporter, luminescence, 30-36 h | 210,000 compounds, 2.8% hits | Potency, µM (top dose mostly 46.1 µM), without a hit: top-dose activity change, positive = activation, most hits filed as activators; also: % of control where 0% means no effect; nearly all actives have a fitted effect of over 55% in size
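HEK293 cells carry an SMN2 […]–luciferase reporter in which exon 7 inclusion puts luciferase in frame. Cells were plated 10-12 h before compound addition, then incubated 30-36 h at 37C. ONE-Glo luminescence was read; sodium butyrate at 4.5 mM final served as control.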
FLuc counter = inhibits or activates purified firefly luciferase, miR-21 counter-screen; Potency, µM (top dose mostly 57.5 µM), inactives show at the highest dose activity change, negative = inhibition, most hits filed as inhibitors; 360,000 compounds, 6.9% hits; purified FLuc, Km substrates, luminescence inhibition; P08659;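 also: plate controls were vehicle for no effect and reference inhibitor for full effect; nearly all actives have a fitted effect of over 55% in size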
Target sequence (P08659 whole entry, looked up): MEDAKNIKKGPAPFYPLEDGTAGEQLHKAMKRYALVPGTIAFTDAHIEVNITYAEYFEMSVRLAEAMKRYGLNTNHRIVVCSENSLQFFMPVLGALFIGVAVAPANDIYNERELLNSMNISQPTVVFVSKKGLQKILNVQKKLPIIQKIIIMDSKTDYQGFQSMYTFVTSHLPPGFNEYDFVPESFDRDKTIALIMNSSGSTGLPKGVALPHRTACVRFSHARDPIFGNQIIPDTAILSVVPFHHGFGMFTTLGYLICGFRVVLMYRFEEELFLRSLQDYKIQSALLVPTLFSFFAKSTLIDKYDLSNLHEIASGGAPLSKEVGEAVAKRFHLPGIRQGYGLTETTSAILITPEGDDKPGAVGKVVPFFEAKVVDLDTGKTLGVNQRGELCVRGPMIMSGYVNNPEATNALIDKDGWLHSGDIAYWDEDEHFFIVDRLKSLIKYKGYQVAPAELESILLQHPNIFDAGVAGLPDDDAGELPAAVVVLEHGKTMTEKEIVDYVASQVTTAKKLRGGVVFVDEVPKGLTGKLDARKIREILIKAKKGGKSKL
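Purified P. pyralis luciferase, 10 nM final, with Km-level 10 uM D-luciferin and 10 uM ATP in 50 mM Tris acetate pH 7.5, 10 mM Mg acetate, 0.01% Tween-20, 0.05% BSA; 6-point qHTS titration about 60 µM downward; luminescence read.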
Rab9 prom act = activates the Rab9 promoter | Huh7 Rab9 promoter-luciferase reporter, luminescence, 24 h | Potency, µM (doses to about 9.22 µM), for the others: top-dose activation, negative = inhibition, most hits filed as activators | 320,000 compounds, 2.8% hits; also: % of control where 0% means no effect; nearly all actives have a fitted effect of over 60% in size
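Huh7 cells stably carrying a Rab9 promoter-luciferase reporter, 1500 cells per well in OP-MEM I with 10% FBS, treated with compound 24 hours at 37C. Luciferase activity read by luminescence after 10 minutes with Amplite reagent.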
NPC1 prom act = activators of NPC1 promoter; Huh7 NPC1 promoter luciferase reporter, 24 h; Potency, µM (highest dose often 9.22 µM), without a hit: at the highest dose activation, most hits filed as activators; 320,000 compounds, 2.4% hits; also: % of control where 0% means no effect; nearly all actives have a fitted effect of over 60% in size
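Cells: Huh7 expressing luciferase under the NPC1 promoter, 1500/well. Seeded 2 h, compound added, incubated 24 h at 37 °C. Luciferase reagent, 10 min ambient, then luminescence.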
ELG1 repair inh = ELG1-dependent DNA repair inhibition. HEK293T ELG1-luciferase reporter, luminescence, 16 h; DNA damage induced by 5-fluorouridine. Potency, µM (highest dose often 46.1 µM), without a hit: top-dose activity change, negative = inhibition, hits mostly inhibitors. 330,000 compounds, 2.3% hits; also: % is scaled to controls: 0 for no effect and ±100 for the full control effect; nearly all actives have a fitted effect of over 55% in size
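In this reporter screen, reduction of luminescence relative to DMSO vehicle indicated activity. Compounds and 5-fluorouridine were added together to 2,000 cells per well, incubated for 16 hr at 37 °C, then developed with ONE-Glo.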
Numbers without * were called inactive; ? = inconclusive; . = no result given; [ ] = remark or other dose. An excerpt weighted towards active compounds, which were near 9.3% of everything screened. Calls follow the shape of the dose curve; as a rule, active = well fitted curve in the direction sought with a large enough effect; inconclusive = small, poorly fitted or top-dose-only effect, or another doubt; inactive = no such curve, though single readings can be large; an effect the other way counts as inactive or inconclusive. Potency is read from the fitted curve at half-maximal effect.

SMILES | ELG1 genotoxic | SMN2 splice up | FLuc counter | Rab9 prom act | NPC1 prom act | ELG1 repair inh
[O-]/[N+](=C\c1ccncc1)c1ccc(Br)cc1 | ? | . | 8.5µM* | ? | ? | ?
Cc1ccc(Nc2c(-c3ccc(N4CCOCC4)cc3)nc3ccc(C)cn23)cc1 | . | 6% | 0% | . | . | .
Oc1ccc(/C=N/Nc2ccc(C(F)(F)F)cn2)cc1 | ? | 16µM* | 17µM* | 3.5µM* | ? | ?
O=C(Cn1c2ccc(F)cc2c2nc3n(c(=O)c21)CCS3)NCC1CCCO1 (configuration not stated) | 3% | . | -2% | -5% | -4% | 2%
O=C(NCc1cc([N+](=O)[O-])ccc1O)c1cccnc1Sc1ccccc1 | -1% | . | 17µM* | -3% | 2% | -8%
O=C(N=C1SC2CS(=O)(=O)CC2N1c1cccc(Cl)c1Cl)C1CC1 (configuration not stated) | 0% | . | 1% | -5% | -19% | 13%
CCN(CC)S(=O)(=O)c1ccc(OC)c(NC(=O)C(C)Oc2ccc3c(C)cc(=O)oc3c2)c1 (configuration not stated) | -3% | -11% | 3% | -2% | -2% | 21µM*
O=S1(=O)C=C(Sc2nc3cc(Cl)ccc3o2)c2ccccc21 | -22% | . | -18% | -73% | -25% | 21µM*
Cc1ccc(-c2c(C#N)c(N)n3c(nc4ccccc43)c2C#N)cc1 | -28% | -118% | 1% | -10% | 0% | 18µM*
O=C(O)c1ccc(N=NNc2cccc([N+](=O)[O-])c2)cc1 | ? | 11µM* | 2.4µM* | 0.63µM* | 0.89µM* | ?
O=C(CCN1C(=O)/C(=C/c2ccco2)SC1=S)Nc1ccc(C(=O)O)c(O)c1 | -3% | . | 7.6µM* | -3% | -1% | 1%
CC(C)(C)OC(=O)NCCCCC1=CC2=CC(=O)C(C)(OC(=O)CCc3ccccc3)C(=O)C2=CO1 (configuration not stated) | . | 2% | . | . | . | .
CCN1CCN(c2nc(S(=O)(=O)c3ccc(C)cc3)c(Cl)s2)CC1 | -3% | -41% | 5% | -6% | -5% | ?
COCCN(C(=O)c1ccc(-c2ccc([N+](=O)[O-])cc2)o1)c1c(N)n(CC(C)C)c(=O)[nH]c1=O | 1% | . | 5% | -8% | 0% | 9%
CCCCNC(=O)CSc1nc2ccccc2c(=O)n1CC1COc2ccccc2O1 (configuration not stated) | 0% | -5% | 2% | 0% | -5% | -3%
CCCOc1ccc(C(=O)Nc2ccc(NC(=O)c3cccc(Cl)c3)cc2)cc1 | . | 8% | 0% | . | . | .
CCOC(=O)c1ccc(NC(=O)C(=O)NCc2ccccn2)cc1 | 3% | -3% | -12% | -2% | 4% | 19%
O=C(Nc1nnc(-c2ccc3c(c2)OCCO3)o1)c1ccc(Cc2ccccc2)cc1 | -11% | -17% | -2% | -7% | 2% | -11%
Cc1cc(C(=O)O/N=C(\N)c2ccc(C(C)(C)C)cc2)no1 | 10% | . | 6µM* | 1.8µM* | 3.5µM* | ?
O=S(=O)(Nc1ccc(-c2ccc(N3CCCCC3)nn2)cc1)c1ccc(OC(F)(F)F)cc1 | . | . | 21µM* | . | . | .
CN(C)c1ccc(Nc2ncnc3ccc(Br)cc23)cc1 | -18% | . | ? | 24% | ? | 8.2µM*
COc1cccc(C(=O)Nc2cccc(-c3cn4ccsc4n3)c2)c1OC | . | . | 15µM* | . | . | .
CCSc1ncc(Cl)c(C(=O)Nc2c(C(=O)Nc3ccc(Cl)cc3)oc3ccccc23)n1 | . | -5% | 1% | . | . | .
CC(C)(C)c1ccc(C(=O)Nc2cccc(S(=O)(=O)NC3=NCCC3)c2)cc1 | 3% | . | 0.13µM* | ? | 2.5µM* | ?
COc1cccc(NC(=O)CCNC(=O)Cn2cnc3ccccc3c2=O)c1 | . | -3% | 1% | . | . | .
Cc1ccc(C)c(NC(=O)CCc2c(C)nn(-c3ccc(N4CCCC4)nn3)c2C)c1 | . | . | 0% | . | . | .
Cc1c(-c2cc(C(=O)O)c3ccccc3n2)cnn1C | -4% | 13% | -19% | -1% | -4% | -12%
